Test results as given in PubChem BioAssay AID652192 (Johns Hopkins Ion Channel Center, 2013).
Measured potencies and affinities stand elsewhere. Activity calls are given as the source filed them.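 How the source made its calls: active means peak inhibition of the KCNQ2 potassium channel over 30% at some tested dose, with a fitted dose response curve; inactive means no inhibition at any dose, or no curve fitted.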

Each compound was assayed against Potassium voltage-gated channel subfamily KQT member 2 (Rattus norvegicus) (UniProt O88943) (assay: block of rat KCNQ2 potassium channel – cell-based, FluxOR thallium flux, concentration-response, selectivity assay for TASK1 inhibitor project, SAR follow-up (AID 652192)). Conditions: KCNQ2 cell line, FluxOR thallium flux fluorescence; series mostly up to 30 µM.
Sequence of Potassium voltage-gated channel subfamily KQT member 2 (Rattus norvegicus) (O88943 whole entry, looked up): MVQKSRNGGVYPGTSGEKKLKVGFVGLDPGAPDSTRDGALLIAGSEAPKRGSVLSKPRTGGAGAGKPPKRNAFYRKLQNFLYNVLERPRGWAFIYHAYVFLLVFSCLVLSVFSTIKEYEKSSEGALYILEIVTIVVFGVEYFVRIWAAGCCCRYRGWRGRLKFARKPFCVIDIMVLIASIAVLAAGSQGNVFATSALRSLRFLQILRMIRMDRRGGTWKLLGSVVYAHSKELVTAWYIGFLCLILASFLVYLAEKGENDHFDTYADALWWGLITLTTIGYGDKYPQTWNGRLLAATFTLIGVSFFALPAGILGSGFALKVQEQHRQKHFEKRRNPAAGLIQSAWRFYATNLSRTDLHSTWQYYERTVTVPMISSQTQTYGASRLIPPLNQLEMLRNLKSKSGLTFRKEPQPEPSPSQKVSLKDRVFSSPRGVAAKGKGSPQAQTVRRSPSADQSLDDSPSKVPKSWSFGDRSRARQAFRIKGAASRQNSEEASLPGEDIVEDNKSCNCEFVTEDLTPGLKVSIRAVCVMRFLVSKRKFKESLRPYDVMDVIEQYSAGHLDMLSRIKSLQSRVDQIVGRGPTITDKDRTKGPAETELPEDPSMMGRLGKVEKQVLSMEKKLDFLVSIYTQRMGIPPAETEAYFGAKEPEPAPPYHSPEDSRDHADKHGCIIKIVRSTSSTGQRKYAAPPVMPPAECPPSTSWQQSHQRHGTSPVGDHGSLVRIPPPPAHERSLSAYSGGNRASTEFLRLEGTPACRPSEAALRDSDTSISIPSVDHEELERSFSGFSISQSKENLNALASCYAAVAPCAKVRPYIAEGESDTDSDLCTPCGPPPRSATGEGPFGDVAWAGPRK

outcome, inactive:
COc1ccccc1C(=O)Nc1cccc(NC(=O)c2cccc3ccccc23)c1, COc1cccc(OC)c1C(=O)Nc1cccc(NC(=O)c2cccc(C)c2)c1, CCOc1ccccc1NC(=O)c1cccc(NC(=O)c2ccccc2)c1, O=C(Nc1cccc(NC(=O)c2ccccc2Cl)c1)c1ccccc1, Cc1cccc(C(=O)Nc2cccc(NC(=O)c3ccccc3C)c2)c1, COc1ccccc1C(=O)Nc1cc(NC(=O)c2ccccc2C(C)C)ccc1F, O=C(Nc1cccc(NC(=O)c2ccccc2C(F)(F)F)c1)c1ccccc1, COc1ccccc1NC(=O)c1cccc(NC(=O)C2CCCCC2)c1, Cc1cccc(C(=O)Nc2cccc(NC(=O)c3ccc(N(C)C)cc3)c2)c1, O=C(Nc1cccc(NC(=O)c2ccccc2)c1)c1ccccc1, CCOc1ccccc1NC(=O)c1cccc(NC(=O)c2ccccc2OC(F)(F)F)c1, Cc1cccc(C(=O)Nc2cccc(NC(=O)c3cccc(Cl)c3)c2)c1, Cc1cccc(C(=O)Nc2cccc(NC(=O)c3ccncc3)c2)c1, Cc1cccc(C(=O)Nc2cccc(NC(=O)c3cccs3)c2)c1, O=C(Nc1cccc(NC(=O)c2cccs2)c1)c1ccccc1, CCOc1ccccc1NC(=O)c1cccc(NC(=O)c2ccccc2C)c1, O=C(Nc1cccc(NC(=O)c2cccnc2)c1)c1ccccc1, O=C(Nc1cccc(NC(=O)c2cccc(C(F)(F)F)c2)c1)c1ccccc1, CCOc1ccccc1NC(=O)c1cccc(NC(=O)c2ccc(C(F)(F)F)cc2)c1, CCOc1ccccc1NC(=O)c1cccc(NC(=O)c2ccccc2Cl)c1, O=C(Nc1cccc(NC(=O)c2ccsc2)c1)c1ccccc1, O=C(Nc1cccc(NC(=O)c2ccc(C(F)(F)F)cc2)c1)c1ccccc1, Cc1cccc(C(=O)Nc2cccc(NC(=O)c3ccccc3C(F)(F)F)c2)c1, CCOc1ccccc1NC(=O)c1cccc(NC(=O)C2CCCO2)c1 (stereo not drawn), CCOc1ccc(NC(=O)c2cccc(NC(=O)C3CCCC3)c2)cc1, CCOc1ccccc1NC(=O)c1cccc(NC(=O)c2ccc(C)cc2)c1, Cc1cccc(C(=O)Nc2cccc(NC(=O)c3ccc(Cl)cc3)c2)c1, CCOc1ccccc1NC(=O)c1cccc(NC(=O)c2cccc(Cl)c2)c1, COc1ccc(C(=O)Nc2cccc(NC(=O)c3cccc(C)c3)c2)cc1, CC(C)(C)c1ccc(C(=O)Nc2cccc(NC(=O)c3ccccc3)c2)cc1, CCOc1ccccc1NC(=O)c1cccc(NC(=O)c2cccc(C(F)(F)F)c2)c1, CCOc1ccccc1NC(=O)c1cccc(NC(=O)c2cccc(C)c2)c1, CCOc1ccccc1NC(=O)c1cccc(NC(=O)C2CCOC2)c1 (stereo not drawn)
